# “And” between values parts separate entries of the source, which are not always exact repeats. Identical values can stand only once. Records with an inconclusive call do not appear. A number with no mark means an inactive call. The source made the active and inactive calls. Calls follow the shape of the dose curve; as a rule, active = well fitted activation curve with a large enough effect; inconclusive = small, poorly fitted or top-dose-only effect; inactive = no such curve, though single readings can be large or run the other way.
# Biological target: Cellular tumor antigen p53 (Homo sapiens) (UniProt P04637)
# Sequence (P04637 whole entry, looked up): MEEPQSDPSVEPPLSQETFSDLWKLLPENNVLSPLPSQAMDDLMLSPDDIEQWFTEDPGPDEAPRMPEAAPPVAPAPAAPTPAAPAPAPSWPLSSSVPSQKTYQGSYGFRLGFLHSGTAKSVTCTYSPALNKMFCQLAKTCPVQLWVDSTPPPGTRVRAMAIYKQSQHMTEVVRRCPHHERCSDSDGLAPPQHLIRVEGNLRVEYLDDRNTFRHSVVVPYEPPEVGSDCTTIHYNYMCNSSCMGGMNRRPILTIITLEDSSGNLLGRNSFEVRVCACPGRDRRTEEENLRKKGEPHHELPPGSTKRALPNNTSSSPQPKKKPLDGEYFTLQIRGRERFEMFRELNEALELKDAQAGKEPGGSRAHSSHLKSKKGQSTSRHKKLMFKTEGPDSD
# Assay: Primary qHTS for small molecule compounds that upregulate eGFP-tagged delta133p53alpha (in N-terminal) cells. (AID 2060322); also: nearly all actives have a fitted effect of over 75% in size;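 as to activation: cells pre-induced with doxycycline then dosed without doxycycline; series mostly up to about 56 µM; 0% = DMSO vehicle and 100% = reference activator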
# Details: NCI-H358 eGFP-delta133p53alpha fluorescence, 24 h; activation: stronger effect = higher value
# Procedure, shortened: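 NCI-H358 cells pre-induced 24 h with 10 ng/ml doxycycline for eGFP-delta133p53alpha, plated dox-free and exposed 24 h at 37C to titrated compounds. Fixed, Hoechst-stained; gated GFP peak intensity by laser scanning cytometry, normalized to DMSO (0%) and 57.5 uM 5-azacytidine (100%).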
# Potency is read from the fitted curve at half-maximal effect.
SMILES,activation,Potency
CCN(CC)CCNC(=O)COc1ccc(Cl)cc1,19.2%,–
Cc1c(C(=O)O)c(O)cc2c1C(=O)c1c(O)c([C@@H]3O[C@H](CO)[C@@H](O)[C@H](O)[C@H]3O)c(O)c(O)c1C2=O,-4.18%,–
C/C(=C(\CCO)SS/C(CCO)=C(\C)N(C=O)Cc1cnc(C)nc1N)N(C=O)Cc1cnc(C)nc1N,-9.6%,–
O=c1c(-c2ccccc2)c1-c1ccccc1,–,30.9 µM (active)
N#CC(=Cc1ccc(O)c(O)c1)C(=O)NCc1ccccc1,–,34.3 µM (active)
CC=C1NC(=O)[C@H]2CSSCCC=C[C@H](CC(=O)N[C@H](C(C)C)C(=O)N2)OC(=O)[C@H](C(C)C)NC1=O,27.9%,–
Nc1ccc(O)c(C(=O)O)c1,-19.2%,–
CN1CCN(CCC(=O)N2c3ccccc3Sc3ccc(C(F)(F)F)cc32)CC1,18.6%,–
CN(C)C(=N)N=C(N)N,2.2%,–
Cc1cc(NS(=O)(=O)c2ccc(N)cc2)nc(C)n1,-13.4%,–
CN1C(C)(C)CCCC1(C)C,0%,–
CC(=O)OC[C@H]1O[C@@](COC(C)=O)(O[C@H]2O[C@H](COC(C)=O)[C@@H](OC(C)=O)[C@H](OC(C)=O)[C@H]2OC(C)=O)[C@@H](OC(C)=O)[C@@H]1OC(C)=O,10.7%,–
CC(C(=O)O)c1ccc(C(=O)c2cccs2)cc1 (stereo not drawn),9.21%,–
O=c1cc[nH]c(=O)[nH]1,-12.6%,–
CN[C@H]1[C@@H](O)[C@@H]2O[C@@H]3O[C@H](C)CC(=O)[C@]3(O)O[C@@H]2[C@@H](NC)[C@H]1O,-7.34%,–
COc1cc2c(cc1OC)C(C(C(=O)N(CCc1ccc(OC)c(OC)c1OC)CCc1ccc(OC)c(OC)c1OC)c1ccccc1)=NCC2 (stereo not drawn),3.95%,–
O=C(Oc1ccccc1C(=O)O)c1ccccc1O,-5.02%,–
Cc1ccnc2c1NC(=O)c1cccnc1N2C1CC1,-6.69% and 7.43%,–
NC(=O)c1nnn(Cc2cc(Cl)c(C(=O)c3ccc(Cl)cc3)c(Cl)c2)c1N,-8.58%,–
O=C(/C=C/c1ccc(O)c(O)c1)O[C@@H]1C[C@@](OC(=O)/C=C/c2ccc(O)c(O)c2)(C(=O)O)C[C@@H](O)[C@@H]1O,11.9%,–
Cc1c(C)n(Cc2ccccc2)c2ccc(C(=O)OCCN(C)C)cc12,-0.837%,–
Cc1ccc(O)c(-n2nc3ccccc3n2)c1,7.53%,–
O=C(OCC1(COC(=O)c2cccnc2)CCCC(COC(=O)c2cccnc2)(COC(=O)c2cccnc2)C1O)c1cccnc1,-11.7%,–
Cc1cccc(C)c1NC(=O)c1cc(S(N)(=O)=O)c(Cl)cc1O,-9.21%,–
N=C(N)c1ccc(OCCCOc2ccc(C(=N)N)cc2)cc1,-15.9%,–
CCC(CN)=C(c1ccccc1)c1ccccc1,-4.18%,–
O=C(OCc1ccccc1)c1ccc(O)cc1,-15.3%,–
COc1cc2c(cc1OC)C(=O)CC2,-2.82%,–
